Reference: PubChem BioAssay (Tox21)
Active and inactive are the calls of the source. Unless noted, calls come from the whole dose curve; as a rule, active = well fitted curve in the direction sought with a large enough effect in the repeat runs; inconclusive = weak or mixed curves; inactive = no such curve, though single readings can be large; an effect the other way counts as inactive or inconclusive. Residues, ends and D or L forms follow the SMILES beside them.

Tests used:
[1] = qHTS assay to identify small molecule antagonists of the thyroid receptor (TR) signaling pathway - cell viability counter screen (AID 743064); note: nearly all actives have a fitted effect of over 50% in size; note: potency is the fitted concentration of half-maximal effect
Summary of the method: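 Counter screen for cytotoxicity: compound plus T3 (1 nM final) on GH3.TRE-Luc cells, 23.5 h at 37 °C, then fluorescence viability readout with CellTiter-Fluor.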

[2] = qHTS assay to identify small molecule antagonists of the thyroid receptor (TR) signaling pathway (AID 743065); note: nearly all actives have a fitted effect of over 55% in size; note: potency is the fitted concentration of half-maximal effect
Summary of the method: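 GH3.TRE-Luc rat pituitary cells (two TREs driving luciferase) were dosed with compound, then stimulated with 1 nM T3 (final) for 23.5 h at 37 C. ONE-Glo luminescence was the read-out, with CellTiter-Fluor fluorescence as the cytotoxicity counter-screen.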

[3] = system: thyroid hormone receptor (rat, GH3 cells); test: qHTS assay to identify small molecule agonists of the thyroid receptor (TR) signaling pathway (AID 743066; calls by dose curve)
[4] = biological target: Estrogen receptor (Homo sapiens) (UniProt P03372); test: qHTS assay to identify small molecule antagonists of the estrogen receptor alpha (ER-alpha) signaling pathway (AID 743069; active = well fitted curve in the direction sought with a large enough effect in the signal ratio in the repeat runs, not every such curve was filed as active; inconclusive = weak or mixed curves, or effect the other way; inactive = no such curve, though single readings can be large or run the other way; the % refers to the signal ratio; note: potency is the fitted concentration of half-maximal effect)
Chain of Estrogen receptor (Homo sapiens) (P03372 whole entry, looked up): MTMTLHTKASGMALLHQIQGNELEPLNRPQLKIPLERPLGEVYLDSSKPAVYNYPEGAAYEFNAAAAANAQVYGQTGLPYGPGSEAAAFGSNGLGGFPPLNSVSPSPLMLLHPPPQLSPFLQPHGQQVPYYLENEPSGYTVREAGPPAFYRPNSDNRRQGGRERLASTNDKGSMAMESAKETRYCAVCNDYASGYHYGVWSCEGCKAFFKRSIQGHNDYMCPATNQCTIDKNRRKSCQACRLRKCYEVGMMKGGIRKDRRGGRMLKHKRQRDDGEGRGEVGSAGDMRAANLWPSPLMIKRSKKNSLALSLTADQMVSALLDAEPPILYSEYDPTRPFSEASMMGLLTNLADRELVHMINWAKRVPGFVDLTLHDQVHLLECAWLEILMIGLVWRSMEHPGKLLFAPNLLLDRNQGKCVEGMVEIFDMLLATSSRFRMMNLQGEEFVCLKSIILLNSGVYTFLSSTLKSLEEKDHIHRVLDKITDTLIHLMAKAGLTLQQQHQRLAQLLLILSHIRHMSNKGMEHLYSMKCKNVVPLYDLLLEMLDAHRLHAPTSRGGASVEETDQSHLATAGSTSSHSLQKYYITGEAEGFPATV
Summary of the method: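 Beta-lactamase FRET fluorescence is read after 2 hr at room temperature with LiveBLAzer B/G substrate. Before that, ER-alpha-bla HEK293 cells sit 4 hr after plating, then receive compound plus 17beta-estradiol and incubate 18 hr at 37C.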

[5] = qHTS assay to identify small molecule antagonists of the estrogen receptor alpha (ER-alpha) signaling pathway - cell viability counter screen (AID 743074; calls by dose curve;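 note: HEK293 cells carrying ER-alpha-UAS-bla reporter stimulated with 17beta-estradiol; nearly all actives have a fitted effect of over 45% in size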)
[6] = biological target: Estrogen receptor (Homo sapiens) (UniProt P03372); test: qHTS assay to identify small molecule agonists of the estrogen receptor alpha (ER-alpha) signaling pathway (AID 743075; calls by dose curve;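 note: HEK293 GripTite cells with ER-alpha and UAS-driven beta-lactamase reporter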; note: potency is the fitted concentration of half-maximal effect)
[7] = biological target: Estrogen receptor (Homo sapiens) (UniProt P03372); test: qHTS assay to identify small molecule agonists of the estrogen receptor alpha (ER-alpha) signaling pathway using the BG1 cell line (AID 743079); note: nearly all actives have a fitted effect of over 20% in size; note: potency is the fitted concentration of half-maximal effect
[8] = qHTS assay to identify small molecule antagonists of the estrogen receptor alpha (ER-alpha) signaling pathway using the BG1 cell line (AID 743080; calls by dose curve;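 note: BG1 cells stimulated with 17beta-estradiol alongside compound; nearly all actives have a fitted effect of over 25% in size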; note: potency is the fitted concentration of half-maximal effect)
Summary of the method: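 Luciferase inhibition measured with ONE-Glo after 30 min at RT in BG1Luc4E2 cells given test compounds and 17beta-estradiol for 21.5 h at 37 C; CellTiter-Fluor viability read in the same wells beforehand.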

[9] = qHTS assay to identify small molecule antagonists of the estrogen receptor alpha (ER-alpha) signaling pathway using the BG1 cell line - cell viability counter screen (AID 743081);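 note: compound given together with 17beta-estradiol as the ER stimulus; series mostly up to about 70 µM; nearly all actives have a fitted effect of over 45% in size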
Aromatase (Homo sapiens) = Aromatase (Homo sapiens) (UniProt P11511); test: qHTS assay to identify aromatase inhibitors (AID 743083); note: nearly all actives have a fitted effect of over 55% in size; note: potency is the fitted concentration of half-maximal effect
Chain of Aromatase (Homo sapiens) (P11511 whole entry, looked up): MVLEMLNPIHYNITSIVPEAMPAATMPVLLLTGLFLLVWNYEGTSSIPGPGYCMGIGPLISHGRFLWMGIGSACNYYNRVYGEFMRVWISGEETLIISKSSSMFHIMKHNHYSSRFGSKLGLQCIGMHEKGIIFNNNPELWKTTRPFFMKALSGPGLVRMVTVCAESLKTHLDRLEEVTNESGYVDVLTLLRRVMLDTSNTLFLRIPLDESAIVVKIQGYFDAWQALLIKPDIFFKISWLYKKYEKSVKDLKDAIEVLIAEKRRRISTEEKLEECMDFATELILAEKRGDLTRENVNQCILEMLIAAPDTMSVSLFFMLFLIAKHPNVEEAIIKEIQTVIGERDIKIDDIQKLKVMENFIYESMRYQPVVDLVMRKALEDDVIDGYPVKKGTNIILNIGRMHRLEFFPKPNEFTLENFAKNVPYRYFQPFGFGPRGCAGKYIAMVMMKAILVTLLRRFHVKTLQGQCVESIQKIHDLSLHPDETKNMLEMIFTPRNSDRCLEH

Measured: Potency

CC(=O)N[C@@H](C=O)[C@H](O)[C@H](O)[C@@H](O)CO
inactive: [1] | [2] | [3] | [4] | [5] | [6] | [7] | [8] | [9] | Aromatase (Homo sapiens)

CC1(C)S[C@@H]2[C@H](N3C(=O)C(c4ccccc4)NC3(C)C)C(=O)N2[C@H]1C(=O)O (some centres undefined)
inactive: [1] | [2] | [3] | [4] | [5] | [6] | [7] | [8] | [9] | Aromatase (Homo sapiens)

COc1ccc(/C=C/C(=O)Nc2ccccc2C(=O)O)cc1OC
active: [2] 4.73 µM | [8] 8.41 µM
inactive: [1] | [3] | [5] | [6] | [7] | [9] | Aromatase (Homo sapiens)

CO[C@H]1C[C@H](O[C@H]2[C@H](C)[C@@H](O[C@@H]3O[C@H](C)C[C@H](N(C)C)[C@H]3O)[C@@H](C)C[C@]3(CO3)C(=O)[C@H](C)[C@@H](O)[C@@H](C)[C@@H](C)OC(=O)[C@@H]2C)O[C@@H](C)[C@@H]1O
inactive: [1] | [2] | [3] | [5] | [6] | [7] | [8] | [9] | Aromatase (Homo sapiens)

COC1[C@@H](O[C@@H]2O[C@H](C)[C@@H](O[C@H]3C[C@@](C)(O)[C@H](OC(=O)CC(C)C)[C@H](C)O3)[C@H](N(C)C)[C@H]2O)[C@@H](CC=O)C[C@@H](C)[C@@H](O)/C=C/C=C/C[C@@H](C)OC(=O)C[C@H]1OC(C)=O (some centres undefined)
inactive: [1] | [2] | [3] | [4] | [5] | [6] | [7] | [8] | Aromatase (Homo sapiens)

CC1CCCC(C)N1NC(=O)c1ccc(Cl)c(S(N)(=O)=O)c1 (centres undefined)
inactive: [1] | [2] | [3] | [4] | [5] | [6] | [7] | [8] | [9] | Aromatase (Homo sapiens)

CCCCCCCCCCCCCC(=O)OCC(COP(=O)([O-])OCC[N+](C)(C)C)OC(=O)CCCCCCCCCCCCC (centres undefined)
inactive: [1] | [2] | [3] | [4] | [5] | [6] | [7] | [8] | Aromatase (Homo sapiens)

C[Se]CC[C@H](N)C(=O)O
inactive: [1] | [2] | [3] | [4] | [5] | [6] | [7] | Aromatase (Homo sapiens)

C[C@H](O)CN(C)C
inactive: [1] | [2] | [3] | [4] | [5] | [6] | [8] | [9] | Aromatase (Homo sapiens)

CS(=O)(=O)c1ccc([C@@H](O)[C@@H](COC(=O)CN)NC(=O)C(Cl)Cl)cc1
inactive: [1] | [2] | [3] | [4] | [5] | [6] | [7] | [8] | [9] | Aromatase (Homo sapiens)

Nc1nc(NC2CC2)c2ncn([C@@H]3C=C[C@@H](CO)C3)c2n1
inactive: [1] | [2] | [3] | [4] | [5] | [6] | [9] | Aromatase (Homo sapiens)
active: [7] 2.66 µM

Nc1cc(Cl)c(NC2=NCCN2)c(Cl)c1
inactive: [1] | [2] | [3] | [5] | [6] | [7] | [8] | [9] | Aromatase (Homo sapiens)

O=C(O)/C=C/C(=O)Nc1ccc(S(=O)(=O)Nc2nccs2)cc1
inactive: [1] | [2] | [3] | [4] | [5] | [6] | [7] | [8] | [9] | Aromatase (Homo sapiens)

C=C1[C@@H]2CC[C@@H](C2)C1(C)C
active: [7] 29.8 µM
inactive: [1] | [2] | [3] | [4] | [5] | [6] | [8] | [9] | Aromatase (Homo sapiens)

O=C(Cn1cnnn1)N[C@@H]1C(=O)N2C(C(=O)O)=C(CSc3nncs3)CS[C@H]12
inactive: [1] | [2] | [3] | [4] | [5] | [6] | [7] | [8] | [9] | Aromatase (Homo sapiens)

OCl
inactive: [1] | [2] | [3] | [4] | [5] | [6] | [7] | [8] | [9] | Aromatase (Homo sapiens)

Cc1cc(-c2ccc(N=Nc3ccc4c(S(=O)(=O)O)cc(S(=O)(=O)O)c(N)c4c3O)c(C)c2)ccc1N=Nc1ccc2c(S(=O)(=O)O)cc(S(=O)(=O)O)c(N)c2c1O
inactive: [1] | [3] | [4] | [6] | [9]
active: [2] 23.7 µM | Aromatase (Homo sapiens) 26.6 µM

NC(=O)[C@@H]1C[C@]2(NC(=O)NC2=O)c2cc(F)ccc2O1
inactive: [1] | [2] | [3] | [4] | [5] | [6] | [7] | [8] | [9] | Aromatase (Homo sapiens)

CC1=C(/C=C/C(C)=C/C=C/C(C)=C/C=C/C=C(C)/C=C/C=C(C)/C=C/C2=C(C)CCCC2(C)C)C(C)(C)CCC1
inactive: [1] | [2] | [3] | [4] | [5] | [6] | [7] | [8] | [9] | Aromatase (Homo sapiens)

NCCCC(=O)O
inactive: [1] | [2] | [3] | [4] | [5] | [6] | [7] | [8] | [9] | Aromatase (Homo sapiens)

O=C(CCCN1CCN2CCCC2C1)c1ccc(F)cc1 (centres undefined)
inactive: [1] | [2] | [3] | [4] | [5] | [6] | [7] | [8] | [9] | Aromatase (Homo sapiens)

OCCCNc1ccccc1
inactive: [1] | [2] | [3] | [4] | [5] | [6] | [7] | [8] | Aromatase (Homo sapiens)

O=C(O)COc1ccccc1/C=N/NC(=O)c1ccncc1
inactive: [1] | [2] | [3] | [4] | [5] | [6] | [7] | [8] | [9] | Aromatase (Homo sapiens)

c1ccc2c(c1)OCC(CN1CCCCC1)O2 (centres undefined)
inactive: [1] | [2] | [3] | [4] | [5] | [6] | [7] | [8] | [9] | Aromatase (Homo sapiens)

CCOc1ccc([N+](=O)[O-])cc1
active: [1] 31.1 µM | [2] 31.1 µM | [4] 55.8 µM [inconclusive] | [6] 6.26 µM [inconclusive] | [7] 1.96 µM | Aromatase (Homo sapiens) 27.7 µM
inactive: [3]

CO/N=C(\C(=O)N[C@@H]1C(=O)N2C(C(=O)[O-])=C(C[n+]3cccc4c3CCC4)CS[C@H]12)c1csc(N)n1
inactive: [1] | [2] | [3] | [4] | [5] | [6] | [7] | [8] | [9] | Aromatase (Homo sapiens)

Nc1nc(/C(=C/CC(=O)O)C(=O)N[C@@H]2C(=O)N3C(C(=O)O)=CCS[C@H]23)cs1
inactive: [1] | [2] | [3] | [5] | [6] | [7] | [8] | [9] | Aromatase (Homo sapiens)

CCCCCCCCCCCCCCCC(=O)OC[C@H](COP(=O)([O-])OCC[N+](C)(C)C)OC(=O)CCCCCCCCCCCCCCC
inactive: [1] | [2] | [3] | [4] | [5] | [6] | [7] | [8] | [9] | Aromatase (Homo sapiens)

CC(C)[C@H](NC(=O)[C@H](CC(=O)O)NC(=O)[C@H](CCCCN)NC(=O)[C@@H](N)CCCN=C(N)N)C(=O)N[C@@H](Cc1ccc(O)cc1)C(=O)O (H-RKDVY-OH)
inactive: [1] | [2] | [3] | [4] | [5] | [6] | [7] | [8] | [9] | Aromatase (Homo sapiens)

O=C(O)Cc1nn(Cc2ccc(Br)cc2F)c(=O)c2ccccc12
inactive: [1] | [2] | [3] | [4] | [5] | [6] | [7] | [8] | [9] | Aromatase (Homo sapiens)

CCCCCCCC/C=C\CCCCCCCC(=O)N(CCO)CCO
inactive: [3] | [5] | [6] | Aromatase (Homo sapiens)
active: [1] 54.3 µM | [2] 68.3 µM | [4] 21.8 µM [inconclusive] | [8] 54.3 µM

O=C1c2ccccc2C(=O)C1c1ccc(F)cc1
inactive: [1] | [2] | [3] | [4] | [6] | [7] | [8] | [9] | Aromatase (Homo sapiens)

CC(Cc1ccc(O)c(O)c1)C(C)Cc1ccc(O)c(O)c1 (centres undefined)
active: [1] 13.7 µM | [2] 7.7 µM | [4] 54.9 µM [inconclusive] | [6] 0.0174 µM [inconclusive]
inactive: [3] | [8] | [9] | Aromatase (Homo sapiens)

Cc1c(O)c(=O)ccn1C
inactive: [1] | [2] | [3] | [4] | [5] | [6] | [7] | [8] | [9] | Aromatase (Homo sapiens)

O=C(O)COc1ccc(C(=O)c2cccs2)c(Cl)c1Cl
inactive: [1] | [2] | [3] | [4] | [5] | [6] | [7] | [8] | [9] | Aromatase (Homo sapiens)

CC(C)(C)C(=O)OCC(=O)[C@H]1CC[C@H]2[C@@H]3CCC4=CC(=O)CC[C@]4(C)[C@H]3CC[C@]12C
inactive: [1] | [2] | [3] | [4] | [5] | [6] | [8] | [9] | Aromatase (Homo sapiens)

N[C@H](C(=O)O)[C@@H]1CC(Cl)=NO1
active: [1] 5.96 µM | [2] 2.98 µM
inactive: [3] | [5] | [6] | [7] | [8] | [9]

O=C1CCC(c2ccc(-n3ccnc3)cc2)=NN1
active: Aromatase (Homo sapiens) 6.68 µM
inactive: [1] | [2] | [3] | [4] | [6] | [7] | [8] | [9]
